Source: PubChem (Milwaukee Institute for Drug Discovery)
This is a sample that favours compounds with a hit; in the whole collection about 7.6% have one here.
NS3h inh CB – HCV NS3 helicase inhibitors, primary screen, biochemical, fluorescence polarization, ChemBridge library; Hepatitis C virus NS3 helicase; NS3h Cy5-dT15 DNA binding; inhibition, % at 100 µM; actives 1.6% (n = 16,000);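 active means inhibition above the average over every tested compound plus 3 SD, cut at about 40% in these data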
Cy5 interf NS3h – Cy5 fluorescence quenchers or enhancers, artefact control for HCV NS3 helicase inhibitor project, biochemical, ChemBridge library, Cy5 readout; Cy5-dT15 DNA with NS3h, fluorescence interference; actives lie on both sides; signal over control mean, under 1 quenches; fluorescence interference ratio at 100 µM; actives 6% (n = 16,000);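 active means compound fluorescence over control fluorescence at most 0.8, a quencher, or at least a set upper limit, an enhancer; inactive means ratio between 0.8 and the set upper limit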
Numbers without * were called inactive.

SMILES	NS3h inh CB	Cy5 interf NS3h
CCc1c(C#N)c(N)nc(SCC(=O)c2ccc(-c3ccccc3)cc2)c1C#N	3	1
COc1ccc(C(=O)CC(c2ccc(C(C)C)cc2)S(=O)(=O)c2ccc(C)cc2)cc1 (stereo not drawn)	18	0.73*
COc1ccc(OC)c(NC(=O)/C(=C/c2ccccc2)c2ccccc2)c1	4	0.61*
Cc1ccc(S(=O)(=O)n2cc(/C=C3\SC(N)=NC3=O)c3ccccc32)cc1	-12	1
Cc1ccccc1NC(=O)c1ccc(OCC(C)C)cc1	12	0.76*
Cc1ccc(C(=O)Nc2ccccc2)cc1[N+](=O)[O-]	10	0.63*
Cc1cc(Br)c2c(c1)c(N=NC(N)=O)c(O)n2C	2	0.99
O=C(Nc1ccc2c(c1)C(=O)OC2)NC1CCCCC1	21	1.4*
O=C1c2ccccc2C(=O)N1CN1CCN(Cc2ccccc2)CC1	-7	1
Cc1ccoc1C(=O)Nc1ccccc1	0	1
NS(=O)(=O)c1ccc(-c2ccc(/C=C3/C(=O)NN(c4cccc(Cl)c4)C3=O)o2)cc1	7	1
COc1ccc(N(CC(=O)Nc2ccc(C)c(C)c2)S(C)(=O)=O)cc1	10	1.2*
CN(C)c1cccc(C(=O)NC2CCCCCC2)c1	8	1.1
COc1ccc(/C=C2/SC(N3CCN(C(=O)CN4C(=O)S/C(=C\c5ccccc5F)C4=O)CC3)=NC2=O)cc1	16	1.1
O=C(/C=C/c1ccc(/C=C/C(=O)c2cccc(N3C(=O)C=CC3=O)c2)cc1)c1cccc(N2C(=O)C=CC2=O)c1	16	1
O=C1NC(=S)N(c2ccccc2F)C(=O)/C1=C/c1ccc(OCc2cccc(C(=O)O)c2)cc1	50*	1
COc1ccc(/C=C2/SC(=S)NC2=O)cc1OCc1ccc(Cl)cc1	8	1
NC(=O)CN1C(=O)/C(=C2\SC(=S)N(Cc3ccccc3)C2=O)c2ccccc21	7	0.8*
CC(=O)Nc1ccc(S(=O)(=O)Nc2ccccc2Br)cc1	-2	0.94
Cc1cc(-c2ccc(C=C3C(=O)N(C)C(=O)N(C)C3=O)o2)c([N+](=O)[O-])cc1C	3	1.1
CN(C)c1ccc(NC(=O)c2ccc(Cl)cc2)cc1	10	0.9
CCC(C)NS(=O)(=O)c1ccc([N+](=O)[O-])cc1 (stereo not drawn)	3	1
O=C(NC(c1ccccc1)c1ccccc1)c1ccc(Cl)c([N+](=O)[O-])c1	-7	1
Cc1ccc2[nH]c(C)c(CN3CCN(C)CC3)c(=O)c2c1	5	1.1
O=[N+]([O-])c1ccc(N2CCOCC2)cc1NCCc1ccccc1	30	0.67*
SMILES	NS3h inh CB	Cy5 interf NS3h
O=C1NC(=O)N(c2ccc(I)cc2)C(=O)/C1=C\C=C\c1ccco1	21	0.77*
O=C(NCC1CCCO1)c1cc2nc(-c3ccccc3)cc(-c3ccccc3)n2n1 (stereo not drawn)	16	0.62*
O=C(Nc1c(-c2ccccc2)nc2ccc(Cl)cn12)c1ccc(Cl)cc1	0	1
Cc1ccc(S(=O)(=O)N=C2C=C(Cl)C(=O)C(Br)=C2)cc1	34	0.61*
COC(=O)c1ccc(C(=O)OC)c(NC(=O)CC(c2ccccc2)c2ccccc2)c1	14	0.75*
CCc1ccc(C2(c3ccc(CC)cc3)C(=O)NCc3ccccc32)cc1	-4	0.9
CCOC(=O)C1=C(C)N=c2s/c(=C\c3ccc(N(CC)CC)o3)c(=O)n2C1c1ccc(OC)c(OC)c1 (stereo not drawn)	12	0.99
O=C1/C(=C/c2ccc3c(c2)OCO3)SC(=NCc2ccccc2)N1Cc1ccccc1	5	1.1
O=C(/C=C/c1ccccc1)Nc1ccc(Cl)cc1Cl	21	0.92
C/C(=N/N=C1\NC(=O)C(CC(=O)Nc2ccc(Cl)cc2Cl)S1)c1ccc(F)cc1 (stereo not drawn)	-17	1.2*
O=C1NN(c2ccc(Cl)c(Cl)c2)C(=O)/C1=C/c1ccc(Cl)c([N+](=O)[O-])c1	37	0.87
CN(C)/C(=N\OC(=O)c1ccc([N+](=O)[O-])cc1)c1nonc1N	19	0.67*
CCC(=O)Nc1ccc(NC(=O)c2ccc(OCC(C)C)cc2)cc1	16	1
O=C(/C=C\c1ccccc1)Nc1ccc2c3c(cccc13)CC2	23	0.73*
CC(=O)Nc1ccc(Oc2ccc(C(=O)O)c(C(=O)O)c2)cc1	1	1
CCCCCCN1C(=O)C(=O)C(=C(O)c2ccccc2)C1c1ccccc1F (stereo not drawn)	-7	1
O=C1NC(c2ccccc2)=C(c2ccc3ccccc3n2)C(c2ccc([N+](=O)[O-])cc2)N1 (stereo not drawn)	13	0.98
CCc1ccccc1NC(=O)c1nn2c(c1Cl)NC(c1ccc(C)cc1)CC2C(F)(F)F (stereo not drawn)	11	0.96
C=CCc1cccc2cc(C(=O)NCCc3ccccc3)c(=O)oc12	18	0.91
O=C(O)c1cccc(-c2ccc(/C=C3\SC(=O)N(c4ccc(Cl)cc4)C3=O)o2)c1	19	0.76*
Cc1cc(NC(=O)c2ccccc2I)ccc1-c1cc2ccccc2oc1=O	14	1
Cc1c(Cl)cccc1NC(=O)/C=C/c1ccccc1Cl	8	1.2
